Hits are enriched below; roughly 1.7% of the tested compounds scored in any of these assays.
Vif inh – HIV Vif inhibition. HEK293T cells, Vif self-association by quenched fluorescence, imaging, 24 h. inhibition, % at 7.49 µM. AID 602346. 340,000 tested, 0.35% active; in the data active = inhibition above about 50%, passing the limit was not always enough
F508del corr – correctors of CFTR F508del function in bronchial epithelial cells | activity (quench increase), % at 7.58 µM | CFBE cells, YFP halide quenching; stimulated with forskolin plus potentiator P3; % fluorescence drop versus neutral controls | 350,000 tested, 0.36% active;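 active = mean added fluorescence quench of at least 8% versus neutral control, with both replicates also reaching 8%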;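 note: cells transiently co-express mutant CFTR-F508del with the halide-sensitive YFP; corrector assay measuring rescue of mutant channel to the surface after 24 h compound exposure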
FGF22 binding-1 – shifts melting point of recombinant human FGF22 | Q9HCT0 | recombinant FGF22 thermal shift, SYPRO orange fluorescence; percent of sucrose octasulfate shift, DMSO zero | activity (Tm shift, normalised), % at 9.99 µM | 340,000 tested, 1.5% active;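 active = mean Tm shift, scaled 0 neutral to 100 positive control, at about 1.3% or above, every replicate too, limit read from the data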
Target sequence (Q9HCT0 whole entry, looked up): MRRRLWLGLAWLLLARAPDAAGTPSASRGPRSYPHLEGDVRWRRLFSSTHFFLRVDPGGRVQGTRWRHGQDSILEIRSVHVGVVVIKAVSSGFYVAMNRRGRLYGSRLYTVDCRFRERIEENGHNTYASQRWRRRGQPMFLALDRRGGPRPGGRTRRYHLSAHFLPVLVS
FGF22 binding-2 – binds human FGF22 shifting its melting temperature; shares compounds with FGF22 binding-1; recombinant FGF22 thermal shift, SYPRO orange fluorescence; thermal shift activity, °C (ΔTm) at 38 µM; 1,000 tested, 2% active;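 active = fitted rise in melting shift crosses a set limit at or below the top valid dose tested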
SYPRO no-protein – counter-screen for FGF22 binders: compound-only thermal shift, no protein | shares compounds with FGF22 binding-1 | compound-only SYPRO orange thermal shift counter-screen | AC50, µM (titrated, usually from 38 µM) | 1,000 tested, 2% active;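 active = rising signal whose fitted curve reaches the 0.54 level within the top valid dose, showing a melting point, actives reach about 13 µM in these data; inactive = the rest, including activity in the opposite direction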; note: value is where the raw curve crosses a fixed level and not half-maximal
Hits are given with their value; 0 = inactive; - = no result shown; ! = not confirmed by another sample.

SMILES	Vif inh	F508del corr	FGF22 binding-1	FGF22 binding-2	SYPRO no-protein
C[C@@H]1CN([C@@H](C)CO)C(=O)c2cc(NS(=O)(=O)c3cccs3)ccc2O[C@H]1CN(C)Cc1ccc(Oc2ccccc2)cc1	-	0	0	-	-
CC(C)=CCn1c2ccc(NC(=O)NCc3ccc(F)cc3)cc2c(=O)n1C	0	0	0	-	-
O=C(NCC[C@@H]1CC[C@@H](NS(=O)(=O)c2ccc(F)cc2)[C@H](CO)O1)Nc1ccc(F)cc1	-	0	0	-	-
COc1ccc(OCC(=O)Nc2ccc(NC(=O)c3ccco3)cc2)cc1	0	-	-	-	-
CC1(c2ccc3ccccc3c2)NC(=O)N(CC(=O)Nc2ncccc2O)C1=O (configuration not stated)	0	0	1.7	0	0
Cc1ccc2nc(N)nnc2c1	0	0	0	-	-
O=C(CN1C(=O)NC(Cc2c[nH]c3ccccc23)C1=O)Nc1ccc(Br)cc1F (configuration not stated)	0	0	2.3	0	0
C[C@@H]1CN([C@@H](C)CO)C(=O)c2cc(-c3cccc(F)c3)cnc2O[C@H]1CN(C)S(=O)(=O)c1cccc(F)c1	-	0	0	-	-
CCOc1ccc(N(CC(=O)NCCSc2ccccn2)S(=O)(=O)c2ccc(Cl)cc2)cc1	0	0	29.0	0	0
Cc1nc(Oc2ccccc2)c2ccsc2n1	0	0	1.4	0	0
O=C(C[C@@H]1C=C[C@@H](NS(=O)(=O)c2cccc(F)c2)[C@@H](CO)O1)N1CCCCC1	-	0	0	-	-
C[C@H]1CN([C@@H](C)CO)C(=O)c2cc(NS(=O)(=O)c3ccccc3)ccc2O[C@H]1CN(C)Cc1ccc(C(=O)O)cc1	-	0	0	-	-
CC(C)NC(=O)N(C)C[C@@H]1Oc2ccc(NS(=O)(=O)c3cccs3)cc2C(=O)N([C@@H](C)CO)C[C@@H]1C	-	0	-	-	-
CC(C)NC(=O)Nc1ccc2c(c1)C(=O)N([C@H](C)CO)C[C@H](C)[C@H](CN(C)C(=O)Nc1cccc3ccccc13)O2	-	0	19	0	0
CO[C@H]1CN(C)C(=O)c2cc(NC(=O)c3cc(C)on3)ccc2OC[C@H](C)N(C)C[C@H]1C	-	0	0	-	-
C[C@@H]1CN([C@H](C)CO)C(=O)c2cc(NC(=O)Cc3ccccc3)ccc2O[C@@H](C)CCCCO[C@H]1CN(C)S(=O)(=O)c1cccs1	-	0	0	-	-
C[C@@H]1CCCCO[C@H](CN(C)CC2CC2)[C@H](C)CN([C@@H](C)CO)C(=O)c2cc(NS(C)(=O)=O)ccc2O1	-	0	0	-	-
O=C(C[C@H]1CC[C@@H](NC(=O)c2cccc(F)c2)[C@H](CO)O1)NCc1ccc(Oc2ccccc2)cc1	-	0	0	-	-
C[C@@H]1CN([C@@H](C)CO)C(=O)c2cc(NC(=O)Nc3ccc(C(F)(F)F)cc3)ccc2O[C@@H]1CN(C)Cc1ccc(C(=O)O)cc1	-	0	2.5	0	0
C[C@H](O)C#Cc1cnc2c(c1)C(=O)N([C@H](C)CO)C[C@@H](C)[C@@H](CN(C)C(=O)c1ccccc1)O2	-	0	0	-	-
COc1ccc(NC(=O)N(C)C[C@@H]2Oc3ccc(NC(=O)NC(C)C)cc3CC(=O)N([C@H](C)CO)C[C@@H]2C)cc1	0	0	15!	0	0
Cc1noc(C)c1NC(=O)Nc1cccc2c1O[C@@H](CN(C)CC1CC1)[C@H](C)CN([C@H](C)CO)C2=O	-	0	0	-	-
CC(C)NC(=O)Nc1ccc2c(c1)C(=O)N([C@H](C)CO)C[C@H](C)[C@@H](CN(C)C(=O)NC(C)C)O2	0	0	1.6	0	0
O=C(NCC1CCOCC1)c1ccc2nc(Cc3cccc(Cl)c3)oc2c1	0	0	1.4	0	0
COc1ccc(CN(C)C[C@H]2Oc3ccc(N(C)C)cc3CC(=O)N([C@@H](C)CO)C[C@H]2C)cc1	-	0	0	-	-
SMILES	Vif inh	F508del corr	FGF22 binding-1	FGF22 binding-2	SYPRO no-protein
O=C(N[C@H]1CC[C@@H](CCn2cc(-c3ccccn3)nn2)O[C@@H]1CO)c1ccncc1	-	0	0	-	-
COc1cccc(NS(=O)(=O)c2cc3[nH]c(=O)c(=O)[nH]c3cc2C)c1	0	0	0	-	-
C[C@H](CO)N1C[C@H](C)[C@H](CN(C)S(=O)(=O)c2cn(C)cn2)Oc2c(NC(=O)Nc3ccc4c(c3)OCO4)cccc2C1=O	-	0	0	-	-
CN=c1scc(-c2cccs2)n1/N=C/c1ccccc1O	0	-	0	-	-
CO[C@H]1CN(C)C(=O)c2cc(NS(C)(=O)=O)ccc2OC[C@@H](C)N(C(=O)CN(C)C)C[C@H]1C	-	0	0	-	-
COc1ccc(NC(=O)N(C)C[C@H]2Oc3ccc(NS(=O)(=O)c4cccs4)cc3C(=O)N([C@H](C)CO)C[C@H]2C)cc1	-	0	0	-	-
CCN(C(=O)CSc1nnc(-c2ccc(F)cc2)c2ccccc12)C1CCS(=O)(=O)C1 (configuration not stated)	0	0	0	-	-
CO[C@H]1CN(C)C(=O)c2cc(NC(=O)c3ccc(F)cc3)ccc2OC[C@@H](C)N(C(C)=O)C[C@@H]1C	-	0	0	-	-
CC(=O)Nc1ccc(S(=O)(=O)NCCc2c[nH]c3ccc(C)cc23)cc1	0	0	1.4	0	0
CCCC#Cc1ccc([C@H]2[C@H]3CN(S(=O)(=O)c4ccccc4C)CC(=O)N3[C@H]2CO)cc1	-	0	-	-	-
O=C(C[C@@H]1C=C[C@H](NC(=O)c2cccc(F)c2)[C@H](CO)O1)NCc1ccccc1	-	0	20	0	0
CNC[C@@H]1OCCCC[C@@H](C)Oc2ccc(NC(=O)Nc3ccc(F)cc3)cc2C(=O)N([C@@H](C)CO)C[C@@H]1C	-	0	-	-	-
COc1ccc(S(=O)(=O)Nc2ccc3c(c2)C(=O)N([C@H](C)CO)C[C@H](C)[C@H](CN(C)CC2CC2)OCCCC[C@@H](C)O3)cc1	-	0	0	-	-
C[C@H]1CN([C@@H](C)CO)C(=O)c2cc(C#Cc3ccccc3F)cnc2O[C@H]1CN(C)S(=O)(=O)c1ccccc1	-	0	1.7	0	0
C[C@@H]1CN([C@@H](C)CO)C(=O)c2ccccc2-c2ccccc2CO[C@@H]1CN(C)C(=O)C1CC1	-	0	0	-	-
C[C@@H]1CN([C@H](C)CO)C(=O)c2cc(-c3ccccc3F)cnc2O[C@@H]1CN(C)C(=O)CN(C)C	-	0	0	-	-
C[C@@H](NC(=O)C[C@@H]1CC[C@H]2[C@@H](COC[C@H](O)CN2C(=O)Nc2cccc(Cl)c2)O1)c1ccccc1	-	0	0	-	-
C/C=C/c1ccc2c(c1)O[C@H](CN(C)C(=O)Nc1cc(F)ccc1F)[C@H](C)CN([C@H](C)CO)S2(=O)=O	-	0	1.2	0	0
C[C@@H]1CN([C@@H](C)CO)C(=O)c2cc(NC(=O)CCCCCC(=O)Nc3ccccc3N)ccc2O[C@H]1CN(C)Cc1ccc2c(c1)OCO2	-	0	0	-	-
COc1ccc(CNC(=O)C[C@H]2C=C[C@H](NC(=O)c3cccc(F)c3)[C@H](CO)O2)cc1	-	0	0	-	-
C=C(C1=CCN(S(=O)(=O)C(C)(C)C)[C@H]1CCO)c1ccccc1	0	0	15	0	0
Cc1ccc(C)c(N2CCN(C(=O)C34CC5CC(C3)CC(n3nnc(C)n3)(C5)C4)CC2)c1	0	0	16	0	0

High-throughput results as filed in PubChem.
